# Measurements published in PubChem BioAssay (EPA / NIEHS).
# The source made the active and inactive calls. How the source made its calls: active means hit-call score of the fitted dose curve at least 0.9, where 1 is the maximum; inactive means score below 0.9.
# Key:
# Conditions in all cases: mRNA level, 48 h; actives raise or lower the signal
# [1] = read-out: Nuclear factor NF-kappa-B p105 subunit (Homo sapiens) (UniProt P19838); assay: LTEA_HepaRG_NFKB1: Life Technologies and Expression Analysis (LTEA) Assay for Nuclear Factor Kappa B Subunit 1 (NFKB1) using HepaRG (AID 2283521);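 further: TaqMan qRT-PCR transcript normalised to ACTB GAPDH and POLR2A housekeeping genes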
# Outline: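 Differentiated human HepaRG cells in serum-free induction medium with 0.5% DMSO were exposed for 48 h to eight half-log concentrations, top 100 uM, in duplicate. NFKB1 mRNA measured by Fluidigm TaqMan qRT-PCR, normalised to ACTB, GAPDH and POLR2A; bidirectional fit versus DMSO.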
# [2] = read-out: Protein phosphatase 2A (PPP2R4), PTPA (gene 5524); assay: LTEA_HepaRG_PPP2R4: Life Technologies and Expression Analysis (LTEA) Assay for Protein phosphatase 2A (PPP2R4) using HepaRG (AID 2283522)
# Outline: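 Using HepaRG cultures maintained in 0.5% DMSO, chemicals are tested 48 h at up to 100 uM in duplicate. Induction or suppression of PPP2R4 mRNA, measured by qRT-PCR, is fitted bidirectionally against the vehicle baseline.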
# [3] = read-out: Phosphatase and tensin (PTEN), PTEN (gene 5728); assay: LTEA_HepaRG_PTEN: Life Technologies and Expression Analysis (LTEA) Assay for Phosphatase and tensin (PTEN) using HepaRG (AID 2283523)
# Outline: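 HepaRG, 48 h exposure, 8-pt half-log series from 100 uM top, 0.5% DMSO vehicle, duplicates. Readout: Fluidigm qRT-PCR of PTEN transcript; housekeeping normalization (ACTB, GAPDH, POLR2A). Gain or loss fitted relative to DMSO baseline.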
# [4] = read-out: solute carrier (SLC22A1), SLC22A1 (gene 6580); assay: LTEA_HepaRG_SLC22A1: Life Technologies and Expression Analysis (LTEA) Assay for solute carrier (SLC22A1) using HepaRG (AID 2283524);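 on AC50: TaqMan qRT-PCR normalized to ACTB GAPDH and POLR2A housekeeping genes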
# Outline: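 qRT-PCR readout (TaqMan, Fluidigm arrays) of SLC22A1 transcript, normalized to three housekeeping genes; bidirectional curve fit relative to 0.5% DMSO vehicle. Differentiated human HepaRG cells, 48 h chemical exposure, top concentration 100 uM, half-log steps, eight points.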
# [5] = read-out: Pyruvate Dehydrogenase Kinase 4 (PDK4), PDK4 (gene 5166); assay: LTEA_HepaRG_PDK4: Life Technologies and Expression Analysis (LTEA) Assay for Pyruvate Dehydrogenase Kinase 4 (PDK4) using HepaRG (AID 2283525)
# Outline: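 HepaRG (human liver line), 48 h chemical exposure, 8-pt half-log CRC top 100 uM, 0.5% DMSO vehicle, duplicates. Readout: TaqMan qRT-PCR of PDK4 mRNA, housekeeping-normalized; gain/loss fit relative to DMSO baseline.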
# [6] = read-out: NAD(P)H dehydrogenase [quinone] 1 (NQO1), NQO1 (gene 1728); assay: LTEA_HepaRG_NQO1: Life Technologies and Expression Analysis (LTEA) Assay for NAD(P)H dehydrogenase [quinone] 1 (NQO1) using HepaRG (AID 2283526)
# Outline: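 In this assay, gene expression is read by qRT-PCR after 48 h exposure of HepaRG cells to eight concentrations (max 100 uM, half-log) in 0.5% DMSO. Each chemical runs in duplicate, and activity is scored relative to vehicle.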
# [7] = read-out: Nuclear factor erythroid 2-related factor 2 (Homo sapiens) (UniProt Q16236); assay: LTEA_HepaRG_NFE2L2: Life Technologies and Expression Analysis (LTEA) Assay for Nuclear factor erythroid 2-related factor 2 (NFE2L2) Transcription Factor using HepaRG (AID 2283527);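 on outcome: TaqMan qRT-PCR transcript level normalised to ACTB GAPDH and POLR2A housekeeping genes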
# Outline: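 HepaRG, 48 h dosing, 8-pt half-log series from 100 uM in 0.5% DMSO, duplicates. Read-out: NFE2L2 mRNA by qRT-PCR (ACTB/GAPDH/POLR2A normalization). Bidirectional curve fit vs DMSO baseline.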
# [8] = read-out: succinate dehydrogenase complex iron sulfur subunit B (SDHB), SDHB (gene 6390); assay: LTEA_HepaRG_SDHB: Life Technologies and Expression Analysis (LTEA) Assay for succinate dehydrogenase complex iron sulfur subunit B (SDHB) using HepaRG (AID 2283528)
# Outline: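 HepaRG cells (~100,000/well, plated 48 h) exposed in duplicate for 48 h in serum-free induction medium to 8-point half-log series from 100 uM in 0.5% DMSO; mRNA by qRT-PCR normalised to ACTB, GAPDH, POLR2A; bidirectional fit versus DMSO.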
# [9] = read-out: Signal transducer and activator of transcription 3 (Homo sapiens) (UniProt P40763); assay: LTEA_HepaRG_STAT3: Life Technologies and Expression Analysis (LTEA) Assay for Signal transducer and activator of transcription (STAT3) using HepaRG (AID 2283529)
# Outline: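 HepaRG, 48 h exposure, 8-pt half-log series (top 100 uM), 0.5% DMSO vehicle, duplicates. Readout: STAT3 transcript by Fluidigm qRT-PCR, housekeeping-normalized; bidirectional fit vs DMSO baseline.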
# [10] = read-out: solute carrier (SLCO1B1), SLCO1B1 (gene 10599); assay: LTEA_HepaRG_SLCO1B1: Life Technologies and Expression Analysis (LTEA) Assay for solute carrier (SLCO1B1) using HepaRG (AID 2283530)
# Outline: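 Differentiated human HepaRG cells were exposed for 48 h in serum-free induction medium to eight half-log concentrations, top 100 uM, in 0.5% DMSO. SLCO1B1 mRNA was measured by qRT-PCR, normalized to ACTB, GAPDH and POLR2A, and fitted bidirectionally against DMSO.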
# Chain of Signal transducer and activator of transcription 3 (Homo sapiens) (P40763 whole entry, looked up): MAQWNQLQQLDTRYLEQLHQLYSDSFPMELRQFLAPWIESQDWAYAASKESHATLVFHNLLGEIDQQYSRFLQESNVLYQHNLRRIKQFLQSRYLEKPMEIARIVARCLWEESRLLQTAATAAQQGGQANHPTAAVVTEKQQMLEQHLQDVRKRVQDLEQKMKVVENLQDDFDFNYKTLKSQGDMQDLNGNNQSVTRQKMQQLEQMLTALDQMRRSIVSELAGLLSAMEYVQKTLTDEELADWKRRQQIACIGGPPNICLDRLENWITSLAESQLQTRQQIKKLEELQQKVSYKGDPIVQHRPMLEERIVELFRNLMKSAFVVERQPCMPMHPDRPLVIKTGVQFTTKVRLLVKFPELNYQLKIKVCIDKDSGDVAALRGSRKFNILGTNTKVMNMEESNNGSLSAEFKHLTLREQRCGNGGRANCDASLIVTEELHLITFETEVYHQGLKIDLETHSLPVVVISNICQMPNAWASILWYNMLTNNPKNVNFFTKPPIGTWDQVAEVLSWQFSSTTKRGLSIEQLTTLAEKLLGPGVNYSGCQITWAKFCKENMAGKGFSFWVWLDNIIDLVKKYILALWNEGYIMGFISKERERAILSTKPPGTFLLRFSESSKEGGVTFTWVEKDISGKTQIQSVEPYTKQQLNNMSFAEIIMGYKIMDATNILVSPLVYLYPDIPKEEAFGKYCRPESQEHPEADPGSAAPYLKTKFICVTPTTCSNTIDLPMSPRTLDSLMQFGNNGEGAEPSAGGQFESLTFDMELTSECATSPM
# Chain of Nuclear factor NF-kappa-B p105 subunit (Homo sapiens) (P19838 whole entry, looked up): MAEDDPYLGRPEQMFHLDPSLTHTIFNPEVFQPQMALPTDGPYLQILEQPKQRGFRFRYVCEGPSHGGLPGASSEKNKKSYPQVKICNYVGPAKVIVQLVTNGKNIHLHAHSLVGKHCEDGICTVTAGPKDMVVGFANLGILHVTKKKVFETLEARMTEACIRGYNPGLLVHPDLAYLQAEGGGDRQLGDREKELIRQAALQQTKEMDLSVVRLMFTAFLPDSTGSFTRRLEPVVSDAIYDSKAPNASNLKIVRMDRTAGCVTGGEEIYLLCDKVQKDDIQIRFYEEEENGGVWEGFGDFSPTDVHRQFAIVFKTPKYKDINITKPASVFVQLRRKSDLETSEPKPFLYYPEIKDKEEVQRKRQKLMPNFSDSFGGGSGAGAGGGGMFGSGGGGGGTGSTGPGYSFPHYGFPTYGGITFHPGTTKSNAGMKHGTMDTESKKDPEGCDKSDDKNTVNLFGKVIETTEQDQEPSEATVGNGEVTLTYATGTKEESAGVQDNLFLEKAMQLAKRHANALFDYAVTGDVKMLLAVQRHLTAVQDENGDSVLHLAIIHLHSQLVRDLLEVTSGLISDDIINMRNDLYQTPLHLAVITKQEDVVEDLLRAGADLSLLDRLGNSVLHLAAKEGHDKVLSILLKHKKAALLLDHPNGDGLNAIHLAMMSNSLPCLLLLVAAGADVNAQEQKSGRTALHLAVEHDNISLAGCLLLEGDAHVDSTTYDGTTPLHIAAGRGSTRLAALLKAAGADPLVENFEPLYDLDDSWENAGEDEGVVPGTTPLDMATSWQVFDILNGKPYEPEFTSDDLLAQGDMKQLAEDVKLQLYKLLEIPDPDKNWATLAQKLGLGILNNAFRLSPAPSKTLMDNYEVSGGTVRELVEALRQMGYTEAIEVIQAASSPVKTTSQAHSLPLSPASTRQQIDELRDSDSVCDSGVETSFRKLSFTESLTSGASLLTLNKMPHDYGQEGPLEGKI
# Chain of Nuclear factor erythroid 2-related factor 2 (Homo sapiens) (Q16236 whole entry, looked up): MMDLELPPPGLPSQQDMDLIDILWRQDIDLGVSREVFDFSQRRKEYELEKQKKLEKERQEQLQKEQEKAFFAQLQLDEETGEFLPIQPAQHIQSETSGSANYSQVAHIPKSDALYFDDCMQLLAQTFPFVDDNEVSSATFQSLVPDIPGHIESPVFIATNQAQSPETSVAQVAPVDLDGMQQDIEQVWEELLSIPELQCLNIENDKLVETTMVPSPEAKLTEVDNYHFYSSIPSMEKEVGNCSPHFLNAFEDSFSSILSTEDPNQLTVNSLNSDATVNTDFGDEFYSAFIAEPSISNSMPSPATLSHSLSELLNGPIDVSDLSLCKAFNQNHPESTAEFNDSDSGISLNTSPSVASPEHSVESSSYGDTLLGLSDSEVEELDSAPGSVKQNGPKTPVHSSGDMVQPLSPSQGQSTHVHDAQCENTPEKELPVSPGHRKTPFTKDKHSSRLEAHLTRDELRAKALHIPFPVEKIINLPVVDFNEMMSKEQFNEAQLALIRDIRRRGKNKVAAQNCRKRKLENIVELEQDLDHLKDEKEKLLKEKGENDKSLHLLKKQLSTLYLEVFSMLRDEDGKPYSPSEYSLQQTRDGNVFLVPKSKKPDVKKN
SMILES,outcome [1],outcome [2],outcome [3],outcome [4],outcome [5],outcome [6],outcome [7],outcome [8],outcome [9],outcome [10],AC50 [4],AC50 [2],AC50 [5],AC50 [8],AC50 [3],AC50 [10],AC50 [7]
CCOc1cc(C(C)(C)C)ccc1C1COC(c2c(F)cccc2F)=N1 (stereo not given),inactive,inactive,inactive,inactive,inactive,inactive,inactive,inactive,inactive,inactive,,,,,,,
Cc1cc(C)nc(Nc2ccccc2)n1,inactive,inactive,inactive,,inactive,inactive,inactive,inactive,inactive,inactive,9.92 µM (active),,,,,,
CCNC(=O)NC(=O)C(C#N)=NOC,,inactive,inactive,,inactive,inactive,inactive,inactive,inactive,inactive,74.2 µM (active),,,,,,
COCC(=O)N(c1c(C)cccc1C)C(C)C(=O)OC (stereo not given),,inactive,inactive,inactive,inactive,inactive,inactive,inactive,inactive,inactive,,,,,,,
O=c1n(Cl)c(=O)n(Cl)c(=O)n1Cl,inactive,inactive,inactive,inactive,inactive,inactive,inactive,inactive,,inactive,,,,,,,
CC(C)(C)C(=O)C(Oc1ccc(Cl)cc1)n1cncn1 (stereo not given),inactive,inactive,inactive,inactive,inactive,inactive,inactive,inactive,,inactive,,,,,,,
Cc1ccc(N=CN(C)C=Nc2ccc(C)cc2C)c(C)c1,,inactive,inactive,inactive,inactive,inactive,inactive,inactive,,inactive,,,,,,,
O=P(O)(O)CCCl,inactive,inactive,inactive,inactive,inactive,inactive,inactive,inactive,,inactive,,,,,,,
CC(C)Nc1nc(Cl)nc(NC(C)C)n1,,inactive,inactive,inactive,inactive,inactive,inactive,inactive,,,,,,,,,
CC(C)N1C(=O)N(c2ccccc2)CSC1=NC(C)(C)C,inactive,,inactive,,,inactive,inactive,,,inactive,81.4 µM (active),77.4 µM (active),87.8 µM (active),50 µM (active),,,
Cc1cnc(C2=NC(C)(C(C)C)C(=O)N2)c(C(=O)O)c1 (stereo not given),,inactive,inactive,inactive,inactive,inactive,inactive,inactive,,inactive,,,,,,,
Cn1c(-c2ccccc2)cc(-c2ccccc2)[n+]1C,,inactive,,,inactive,inactive,inactive,inactive,,,34.5 µM (active),,,,88.3 µM (active),18.6 µM (active),
COc1cc(Cl)c(OC)cc1Cl,inactive,inactive,inactive,inactive,inactive,inactive,,inactive,,inactive,,,,,,,
CS(=O)(=O)c1ccc(C(=O)C2C(=O)CCCC2=O)c([N+](=O)[O-])c1,inactive,inactive,inactive,inactive,inactive,inactive,inactive,inactive,,inactive,,,,,,,
COC(=O)N(C(=O)N1CO[C@@]2(C(=O)OC)Cc3cc(Cl)ccc3C2=N1)c1ccc(OC(F)(F)F)cc1,,inactive,inactive,,,inactive,,inactive,inactive,,47.9 µM (active),,40 µM (active),,,59 µM (active),10 µM (active)
CSC(=O)c1c(C(F)F)nc(C(F)(F)F)c(C(=O)SC)c1CC(C)C,,inactive,inactive,,,inactive,inactive,inactive,,inactive,90 µM (active),,33.8 µM (active),,,,
Cc1nc(N(C)C)nc(OC(=O)N(C)C)c1C,,inactive,inactive,inactive,inactive,inactive,inactive,inactive,inactive,inactive,,,,,,,
CC1(C)C(C=C(Cl)Cl)C1C(=O)OC(C#N)c1cccc(Oc2ccccc2)c1 (stereo not given),inactive,inactive,inactive,inactive,,inactive,inactive,inactive,,inactive,,,50 µM (active),,,,
COP(=S)(OC)SCn1nnc2ccccc2c1=O,,inactive,inactive,inactive,inactive,inactive,inactive,inactive,,inactive,,,,,,,

SMILES,outcome [1],outcome [2],outcome [3],outcome [4],outcome [5],outcome [6],outcome [7],outcome [8],outcome [9],outcome [10],AC50 [4],AC50 [2],AC50 [5],AC50 [8],AC50 [3],AC50 [10],AC50 [7]
CN=C=S,inactive,inactive,inactive,inactive,inactive,inactive,inactive,inactive,,inactive,,,,,,,
CCN(CC)C(=O)C(C)Oc1cccc2ccccc12 (stereo not given),,inactive,inactive,,inactive,inactive,inactive,inactive,inactive,inactive,70.1 µM (active),,,,,,
Nc1cnn(-c2ccccc2)c(=O)c1Cl,inactive,inactive,inactive,inactive,inactive,inactive,inactive,inactive,,inactive,,,,,,,
CCC(C)n1c(=O)[nH]c(C)c(Br)c1=O (stereo not given),inactive,inactive,inactive,,,,,inactive,,,19.2 µM (active),,50 µM (active),,,29 µM (active),7.04 µM (active)
C=CCOC(=O)C(C)(C)OC(=O)c1cc(-n2c(=O)cc(C(F)(F)F)n(C)c2=O)ccc1Cl,,inactive,inactive,inactive,inactive,inactive,inactive,inactive,,inactive,,,,,,,
O=C1C2CC=CCC2C(=O)N1SC(Cl)(Cl)Cl (stereo not given),inactive,inactive,inactive,inactive,inactive,inactive,inactive,inactive,,inactive,,,,,,,
CCCCC(C#N)(Cn1cncn1)c1ccc(Cl)cc1 (stereo not given),,inactive,inactive,inactive,inactive,inactive,inactive,inactive,inactive,inactive,,,,,,,
COCc1cnc(C2=NC(C)(C(C)C)C(=O)N2)c(C(=O)O)c1 (stereo not given),,inactive,inactive,inactive,inactive,inactive,inactive,inactive,,inactive,,,,,,,
COP(=S)(OC)Oc1ccc([N+](=O)[O-])c(C)c1,,inactive,inactive,inactive,inactive,inactive,inactive,inactive,inactive,inactive,,,,,,,
Clc1cccc(C(Cl)(Cl)Cl)n1,,inactive,inactive,inactive,inactive,inactive,inactive,inactive,,inactive,,,,,,,
CO/N=C(/C1=NOCCO1)c1ccccc1Oc1ncnc(Oc2ccccc2Cl)c1F,inactive,inactive,inactive,,,inactive,,inactive,,,24.8 µM (active),,11.7 µM (active),,,31.1 µM (active),50 µM (active)
CC(C)NC(=O)N1CC(=O)N(c2cc(Cl)cc(Cl)c2)C1=O,inactive,inactive,inactive,,,inactive,,inactive,,,21.3 µM (active),,12.7 µM (active),,,15.6 µM (active),13.1 µM (active)
CN/C(=N\[N+](=O)[O-])NCc1cnc(Cl)s1,,inactive,inactive,inactive,,inactive,inactive,inactive,inactive,inactive,,,36.6 µM (active),,,,
CCOP(=S)(OCC)Oc1nc(Cl)n(C(C)C)n1,inactive,inactive,inactive,,,inactive,inactive,inactive,,inactive,12.2 µM (active),,1.82 µM (active),,,,
CCOc1nc(F)cc2nc(S(=O)(=O)Nc3c(Cl)cccc3Cl)nn12,inactive,inactive,inactive,,inactive,inactive,inactive,inactive,,inactive,50 µM (active),,,,,,
CC(C)C1(C)N=C(c2ncccc2C(=O)O)NC1=O (stereo not given),,inactive,inactive,inactive,inactive,inactive,inactive,inactive,,inactive,,,,,,,
CCCC(=NOCC)C1=C(O)CC(CC(C)SCC)CC1=O (stereo not given),inactive,inactive,inactive,inactive,inactive,inactive,inactive,inactive,,inactive,,,,,,,
CNC(=O)Oc1cccc2ccccc12,inactive,inactive,inactive,inactive,inactive,inactive,inactive,inactive,,inactive,,,,,,,
CC1(C)CCC(=Cc2ccc(Cl)cc2)C1(O)Cn1cncn1 (stereo not given),,inactive,inactive,inactive,inactive,inactive,inactive,inactive,,inactive,,,,,,,
